Screens (PubChem BioAssay)
The list is a sample of the results.
aSyn UTR act = Activators via SNCA 5'UTR binding, MLPCN. alpha-synuclein 5'UTR reporter, activators screen. activity score, % (tested at 7.5 µM), hits read low. 7.1% of 300,000 active; in the data active means activity score below about -60%
Each line names hits and unclear results; the compound was inactive in the other large screens.

CC(=O)Nc1ccc(N/C=C/C(=O)c2ccccc2)cc1	aSyn UTR act -255
Cc1nnc(SCc2ccccc2)nc1-c1ccccc1	aSyn UTR act -123.7
Cc1c(C(=O)OCC(C)C)[nH]c2c1C(=O)CC(c1ccco1)C2 (stereo not drawn)	none
COc1ccc(-c2csc(NC(=O)C3=COCCO3)n2)c(OC)c1	aSyn UTR act -86.3
COc1ccc(-c2ccc(-c3noc(C)n3)c(OC)n2)cc1	aSyn UTR act -145.9
c1ccc(-c2nc(-c3ccc(-c4ccon4)s3)no2)cc1	aSyn UTR act -104
CC(=O)Nc1cc(-c2nc3ccccc3o2)ccc1Cl	aSyn UTR act -77.1
Cn1c(SCc2cccc(F)c2)nnc1-c1cnccn1	aSyn UTR act -98
c1ccc(NC2=Nc3ccccc3CS2)cc1	aSyn UTR act -201
Cc1cc2nc(-c3cccc(NC(=O)c4ccc(Br)o4)c3)oc2cc1C	aSyn UTR act -77
O=C1NC(=S)N/C1=C/C=C/c1ccccc1	aSyn UTR act -91.5
CC(=O)Nc1ccc(-c2csc(NCc3ccco3)n2)cc1	aSyn UTR act -138.0
CC1(C)CC(=O)c2cc(N=C/C(C(=O)c3ccccc3)=C(\O)c3ccccc3)c(=O)oc2C1	aSyn UTR act -72.3
Cc1cc(NC(=O)c2ccco2)ccc1-n1cnnn1	aSyn UTR act -77
CCCCSc1nc(C)cc(SCC(=O)N/N=C/c2cccc(OC)c2O)n1	none
CC(On1c(-c2ccccc2)nc2ccc(Cl)cc21)C(=O)O (stereo not drawn)	aSyn UTR act -62
Cc1cc(OCC(=O)NC2CCCCC2)ccc1Cl	aSyn UTR act -62
CCOc1ccc(-c2nc3ccccc3c(=O)o2)cc1	aSyn UTR act -63
O=C1CCCC2=C1C(c1ccco1)Nc1ccc(C(=O)c3ccccc3)cc1N2 (stereo not drawn)	aSyn UTR act -81.1
C=CC[n+]1c(-c2ccc(C)cc2)csc1Nc1ccc(NC(C)=O)cc1	none
CCC(C(=O)O/N=C(\N)c1cccc(C)c1)c1ccccc1 (stereo not drawn)	aSyn UTR act -88
Cc1sc2ncnc(NCC(O)c3ccccc3)c2c1C (stereo not drawn)	aSyn UTR act -103.9
COc1cc2nc(N(C)C)nc(N)c2cc1OC	aSyn UTR act -78.1
COc1cccc(C(=O)Nc2ccc3c(c2)OCO3)c1OC	aSyn UTR act -128
CCOC(=O)c1cc(-c2ccccc2)nn1Cc1cc(C)no1	aSyn UTR act -81.0
CC(C)c1ccc(C(=O)Nc2cccnc2)cc1	aSyn UTR act -96
CCOC(=O)Cc1csc(-n2sc3ccccc3c2=O)n1	aSyn UTR act -89
COc1cccc2sc(N(CCCN(C)C)C(=O)c3ccc(S(=O)(=O)N4CCc5ccccc5C4)cc3)nc12	none
O=C(c1cc(-c2cccc(O)c2)on1)N1CCCC1	aSyn UTR act -106
CCCCc1ccc(NC(=O)C2CCCO2)cc1 (stereo not drawn)	aSyn UTR act -97.0
Cc1cccc(NC(=O)c2cccc(OC(=S)N3CCOCC3)c2)c1C	aSyn UTR act -66
Clc1ccc(-c2csc(N/N=C/c3ccco3)n2)cc1	aSyn UTR act -156
Cc1ccc(C(=O)Nc2ccccc2OC(F)F)cc1	aSyn UTR act -62.5
CCC(=NCCc1c(C)[nH]c2ccc(OC(F)(F)F)cc12)C1=C(O)CC(c2ccccc2)CC1=O (stereo not drawn)	none
Cc1ccc(-c2nc(C#N)c(NCCc3ccccn3)o2)cc1	aSyn UTR act -151.3
COC(=O)c1ccc(NC(=O)c2ccc3nc(C)sc3c2)cc1	aSyn UTR act -180
COc1cccc(C(=O)Cn2c(=N)n(C)c3ccccc32)c1	none
CC1=NN(c2ccccc2)C(=O)/C1=C\C=C\c1ccccc1	aSyn UTR act -127
C/C(=N\NC(=O)c1c(Br)cnn1C)c1ccc(NC(=O)c2ccc(F)cc2)cc1	aSyn UTR act -108
O=C(CNC(=O)c1ccccc1F)N/N=C/c1ccc2c(c1)OCO2	aSyn UTR act -98.3
Clc1ccc(N=C2SCC3CCCCN23)cc1 (stereo not drawn)	aSyn UTR act -144.7
Fc1ccc(CCNC(=S)Nc2ccc(F)cc2)cc1	aSyn UTR act -76
NC(N)=N/N=C/c1ccc(OCc2ccccc2)c(OCc2ccccc2)c1	none
Cc1ccccc1Nc1n[nH]c(C)c1[N+](=O)[O-]	aSyn UTR act -65
Clc1ccccc1/C=C/c1nc(-c2cccnc2)no1	aSyn UTR act -194.6
Cc1nc2nc(-c3ccccc3)nn2c(C)c1C	aSyn UTR act -104.8
COc1cccc(/C=C/C(=O)OC(C)C(=O)Nc2c(C)n(C)n(-c3ccccc3)c2=O)c1 (stereo not drawn)	aSyn UTR act -112
O=c1sc2ccccc2n1CCOc1ccccc1	aSyn UTR act -133.2
CN(C)c1ccc(N/C=C/C(=O)c2ccccc2)cc1	aSyn UTR act -65
O=C(CSc1nnc(-c2ccco2)o1)c1ccc[nH]1	aSyn UTR act -158.0
Nc1cc(N)nc(SCCOc2ccccc2F)n1	aSyn UTR act -81
N=C(N)SCc1nc2ccccc2c(=O)n1-c1ccccc1	aSyn UTR act -95
CCn1c(C)csc1=NC(=O)c1ccccc1	aSyn UTR act -112
COC(=O)N(C)c1nc2ccccc2s1	aSyn UTR act -77
CCOc1ccc(NC(=O)C(c2ccccn2)N(C(=O)CCl)c2ccc(OC)cc2)cc1 (stereo not drawn)	aSyn UTR act -161.0
NC(N)=N/N=C/c1ccc(OCc2ccccc2)cc1	aSyn UTR act -70
COc1ccc(C(=O)C(CN2CCOCC2)c2ccccc2)cc1F (stereo not drawn)	aSyn UTR act -108
CCOc1ccc(C(=O)NC(=S)Nc2cccc(S(=O)(=O)NC3=NCCC3)c2)cc1	none
O=C(Nc1cccc(-c2ccc(N3CCCCC3)nn2)c1)C(F)(F)F	none
O=C(Cc1ccccc1)Nc1ccc2c(c1)CCC2	aSyn UTR act -105
CC1=C/C(=C\C=C(C#N)C#N)N(C)c2ccccc21	aSyn UTR act -101.6
Nc1nc(COc2ccccc2)cs1	aSyn UTR act -67
N#C/C(=C/c1ccc(N2CCCCC2)cc1)c1cccc(F)c1	aSyn UTR act -135
O=C(Nc1ccc(Cl)cc1)Nc1ccccc1CC[N+](=O)[O-]	aSyn UTR act -96.8
O=[N+]([O-])c1ccc(N/N=C/c2ccccc2)c(F)c1	aSyn UTR act -151
O=Cc1c(N2CCN(c3ccccc3)CC2)nc2ccccn2c1=O	aSyn UTR act -86
C/C(=N\NC(=O)COc1ccc(C(C)(C)C)cc1)c1cc2ccccc2o1	aSyn UTR act -109.3
O=C(N/N=C/c1cccc([N+](=O)[O-])c1)c1c[nH]c2ccccc12	aSyn UTR act -124
O=C(O)c1cccc(Nc2nc(-c3cc4ccccc4oc3=O)cs2)c1	aSyn UTR act -98
CCCCc1ccc(-c2csc(/C(C#N)=C\c3ccco3)n2)cc1	aSyn UTR act -106.2
c1ccn(-c2ccc(-c3ccn[nH]3)cc2)c1	aSyn UTR act -164
CCOC(=O)Nc1ccc(C(=O)/C=C/c2ccccc2)cc1	aSyn UTR act -68.7
Cc1cc(NC(=O)c2ccc(F)cc2)no1	aSyn UTR act -79
COc1cccc(/C=N/Nc2c(Cl)cncc2Cl)c1O	aSyn UTR act -119.9
O=[N+]([O-])c1nn(-c2ccc3c(c2)OCCO3)n(O)c1=NCc1ccc(F)cc1	aSyn UTR act -123.9
O=C(Nc1ccc(F)cc1F)Nc1csc2ccccc12	aSyn UTR act -67
CC(=O)N(C)c1nc(-c2ccc(Cl)cc2)cs1	aSyn UTR act -116.5
CCC(=O)NC(c1ccc(OC)c(OC)c1)c1cc(Cl)c2cccnc2c1O (stereo not drawn)	none
O/N=C/c1ccc2ccccc2n1	aSyn UTR act -79
O=C(OCC(=O)c1c[nH]c2ccccc12)C1=COCCO1	aSyn UTR act -143.1
COc1ccc(C(=O)/C=C/c2cc(C(=O)O)cc3c2OCOC3)c(O)c1	aSyn UTR act -75
COc1ccc2c(=O)c3c(=O)n(-c4ccccc4)c(-c4ccc(C)cc4)nc3oc2c1	aSyn UTR act -79.4
